Rows were chosen to be rich in hits. Some 8.2% of all compounds tested hit in one or more screens of this group.
MCF10A rerep = inducers of DNA re-replication in MCF 10A breast cells | MCF 10A DNA re-replication, Hoechst nuclear intensity, 48 h | hit rate 2.9% among 350,000 | Potency, µM (top dose mostly 46.1 µM), for the others: at the highest dose activity, positive = re-replication, most hits filed as activators; further: % of control where 0% means no effect; nearly all actives have a fitted effect of over 50% in size
KB-3-1 cytotox = KB-3-1 parental cell cytotoxicity. KB-3-1 viability, CellTiter-Glo ATP luminescence, 72 h. Potency, µM (highest dose often 46.1 µM), most hits filed as cytotoxic. hit rate 1.4% among 400,000. AID 1347075; further: on the % scale 0 is the no-effect control and ±100 the full control effect; nearly all actives have a fitted effect of over 60% in size
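72 h, 37 °C compound treatment of KB-3-1 parental cells; CellTiter-Glo added, 10 min, luminescence read. Data corrected against DMSO-only plates and normalized before curve fitting.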
SW480 rereplic = DNA re-replication induction in SW480 cells. SW480 DNA re-replication, Hoechst DNA content imaging, 48 h. Potency, µM (top dose mostly 46.1 µM), for the others: top-dose re-replication activation, hits mostly activators. hit rate 1.8% among 340,000. AID 624297; further: % of control where 0% means no effect; nearly all actives have a fitted effect of over 55% in size
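250 cells/well; 23 nL cpd via pin tool; 48 hr, 37 C, 5% CO2; Hoechst 40 min; imager read of total nuclear intensity, ex 405/em 500-530 nm.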
KB-V1 cytotox = KB-V1 MDR subline cytotoxicity | Potency, µM (doses to about 46.1 µM), usual class: cytotoxic | AID 1347076 | hit rate 3.4% among 400,000 | KB-V1 MDR cells viability, CellTiter-Glo, 72 h; further: on the % scale 0 is the no-effect control and ±100 the full control effect; nearly all actives have a fitted effect of over 60% in size
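KB-V1 MDR subline cells in DMEM (phenol-red free, 10% FBS) exposed to compounds in qHTS concentration series for 72 h at 37 degrees C. Viability read by CellTiter-Glo luminescence; concentration-effect curves fitted after normalization and correction.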
ELG1 DNA repair = blocks ELG1-dependent DNA repair in HEK293T cells; HEK293T ELG1-luciferase reporter, luminescence, 16 h; DNA damage induced by 5-fluorouridine; Potency, µM (series often up to 46.1 µM), without a hit: at the highest dose activity change, negative = inhibition, hits mostly inhibitors; hit rate 2.3% among 330,000; AID 504467; further: on the % scale 0 is the no-effect control and ±100 the full control effect; nearly all actives have a fitted effect of over 55% in size
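Step one: seed 2,000 cells per well. Step two: pin-transfer compound or DMSO alongside 5-fluorouridine. Step three: incubate 16 hr, 37 °C, 5% CO2. Step four: add ONE-Glo, wait 30 min, read luminescence.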
* marks the source's active call; other numbers are inactive results; i = inactive; ? = inconclusive; . = no result given; [ ] = dose if it differs, or a comment. The call rests on the fitted dose curve; in most records, active means well fitted curve in the direction sought with a large enough effect; inconclusive means small, poorly fitted or top-dose-only effect, or another doubt; inactive means no such curve, though single readings can be large; an effect the other way counts as inactive or inconclusive. Potency means the concentration at half of the fitted maximal effect.

SMILES | MCF10A rerep | KB-3-1 cytotox | SW480 rereplic | KB-V1 cytotox | ELG1 DNA repair
COc1ccc(-c2nc(SCC(=O)NCc3nc4ccccc4n3C)n3[nH]c(=O)cc3n2)cc1 | . | i | . | ? | .
CCOC(=O)c1cc2c(C)n(-c3ccc(C)cc3)c(C)c2ccc1=O | 12% | 21µM* | ? | 5.8µM* | ?
CCc1nnc(NC(=O)c2nc(S(=O)(=O)Cc3ccccc3)ncc2Cl)s1 | 0.82µM* | 23µM* | ? | ? | ?
Cc1[nH]c2ccccc2c1C(=O)CSc1nccc(=O)[nH]1 | 5% | i | 8% | ? | 9%
CC(OC(=O)c1cc2sccc2n1C)C(=O)NCC1CCCO1 (stereo unspecified) | 6% | i | -2% | i | -10%
COc1ccc(C(CNC(=O)CSc2ccc(Br)cc2)N2CCOCC2)cc1 (stereo unspecified) | 1% | i | -81% | i | ?
COc1ccc(CNc2ncnc3c2[nH]c2cc(OC)c(OC)cc23)cc1 | ? | i | 22% | i | ?
CCOC(=O)N1CCC(=NNC(N)=O)C1 | . | i | . | i | .
O=C(NNc1ccc([N+](=O)[O-])cc1)c1ccccc1Cl | 2% | i | 4% | ? | 4%
Cc1ccccc1-n1c2nc(=O)[nH]c(=O)c-2cc2c(Cl)cccc21 | . | i | . | i | .
Cc1ccc(C(=O)Nc2ccnc(-c3ccncc3)n2)cc1 | -5% | i | -6% | i | -10%
O=C1C(=O)N(CNc2cccnc2)c2ccccc21 | 4% | i | -3% | i | 6%
CCC1CCCCN1C(=O)c1ccc([N+](=O)[O-])o1 (stereo unspecified) | 18µM* | i | 93% | i | 5%
CCN1CCN(C(=S)NC(C)c2ccccc2)CC1 (stereo unspecified) | 0% | i | 1% | i | 12%
CCn1c(C)c(C2=CCN(S(=O)(=O)c3ccccc3)CC2)c2ccccc21 | ? | ? | ? | 10µM* | -8%
COc1cccc(C(=O)NNc2c3ccccc3nc3ccccc23)c1 | 15% | i | -11% | ? | ?
COc1ccc([C@H]2CC(=O)C=C(c3cc(C=O)ccc3OC)C2)cc1OC | 89% | ? | ? | i | ?
CC1CCCC(C)N1C(=O)COC(=O)c1cc(F)c(F)cc1Cl (stereo unspecified) | 5% | i | 2% | i | 0%
O=C(Nc1ccc(F)cc1)C(c1ccccc1)N1CCN(c2cccc(C(F)(F)F)n2)CC1 (stereo unspecified) | . | i | . | i | .
COCCN(C(=O)Nc1ccccc1OC)c1nc2ccccc2s1 | 2% | i | 2% | i | -6%
CC1CC(C)(C)Nc2ccc(N=O)cc21 (stereo unspecified) | 23µM* | i | 2.3µM* | i | ?
O=S(=O)(CCNCc1ccccc1)NC1CCCCC1 | -7% | i | 1% | ? | .
CCOc1ccccc1NC(=O)Nc1cnccn1 | -8% | i | 6% | 6.5µM* | 4%
C=CCn1c(Cc2ccccc2)nc2c(cnn2-c2ccccc2)c1=O | ? | i | -1% | i | 21µM*
CCOC(=O)C1=CCN(S(=O)(=O)c2ccccc2)C1c1ccccc1 (stereo unspecified) | . | i | . | i | .
SMILES | MCF10A rerep | KB-3-1 cytotox | SW480 rereplic | KB-V1 cytotox | ELG1 DNA repair
CCNC(=O)C1(C)CCCN(C(=O)c2ccnc(Cl)c2)C1 (stereo unspecified) | . | i | . | ? | .
COc1cc(-c2nnc3sc(C4CCCCC4)nn23)cc(OC)c1OC | 21µM* | ? | -7% | 18µM* | ?
FC(F)(F)c1cccc(Sc2cc(C(F)(F)F)nc(-c3ccccn3)n2)c1 | -180%[0.0737 µM] | ? | -11% | 16µM* | ?
CC1=C(C(=O)N(C(C)C)C(C)C)CC(CC(=O)NC2CCCC2)C(=O)N1CCC1=CCCCC1 (stereo unspecified) | . | i | . | i | .
O=C(NCCc1ccccc1)c1nc2c(nnn2Cc2ccccc2Cl)c(=O)[nH]1 | 48% | i | -6% | 15µM* | 2%
CCNc1ncnc2[nH]ncc12 | 3% | i | 0% | i | .

Compound activity deposited in PubChem by National Center for Advancing Translational Sciences (NCATS).
